Binding signal data for two sequences are collected here from paper PMC7862700, “An all-to-all approach to the identification of sequence-specific readers for epigenetic DNA modifications on cytosine”.

Test in all cases: DAPPL (digital affinity profiling via proximity ligation, sequencing); 10 mM Tris-HCl pH 7.5, 50 mM NaCl, 1 mM DTT, 4% glycerol, room temperature, 30 min; GST-TFs on glutathione beads, 16-mer random dsDNA library, 0.1% formaldehyde crosslink after washing; high values mean tight binding
Holding throughout (settings): protein: recombinant; tags: N-terminal GST; dsDNA, one strand shown

The target in one test is T1, FLI1 (Homo sapiens, UniProt Q01543 1-452).
T1 sequence: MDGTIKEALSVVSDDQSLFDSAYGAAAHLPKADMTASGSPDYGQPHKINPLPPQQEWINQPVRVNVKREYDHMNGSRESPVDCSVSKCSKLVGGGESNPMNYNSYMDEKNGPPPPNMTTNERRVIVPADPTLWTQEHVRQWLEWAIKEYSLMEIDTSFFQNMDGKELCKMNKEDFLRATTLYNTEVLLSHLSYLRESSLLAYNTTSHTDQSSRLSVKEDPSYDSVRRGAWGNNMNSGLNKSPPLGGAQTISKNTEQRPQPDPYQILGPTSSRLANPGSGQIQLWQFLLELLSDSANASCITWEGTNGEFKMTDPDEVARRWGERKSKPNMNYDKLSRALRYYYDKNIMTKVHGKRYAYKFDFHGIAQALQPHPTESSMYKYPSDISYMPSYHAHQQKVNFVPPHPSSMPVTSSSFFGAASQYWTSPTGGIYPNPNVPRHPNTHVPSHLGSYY
Put shortly: (§1)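 Sequencing on an Illumina NextSeq500 followed washing, crosslinking with 0.1% formaldehyde, proximity ligation (BsaI/T4 ligase, 1 h, 37 °C) and PCR amplification of pools that had been incubated for 30 min at room temperature with 200 nmole of a random double-stranded 16-mer DNA library in Tris/NaCl/DTT/glycerol buffer. Each pool held DNA-barcoded human transcription factors, expressed in yeast as GST fusions and captured on glutathione beads, plus a tag-only sample. Binding signal is a hexamer's read frequency for a factor divided by its frequency in the tag-only sample.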

The target of the next test is T2, ELK1 (Homo sapiens, UniProt P19419 1-428).
T2 sequence: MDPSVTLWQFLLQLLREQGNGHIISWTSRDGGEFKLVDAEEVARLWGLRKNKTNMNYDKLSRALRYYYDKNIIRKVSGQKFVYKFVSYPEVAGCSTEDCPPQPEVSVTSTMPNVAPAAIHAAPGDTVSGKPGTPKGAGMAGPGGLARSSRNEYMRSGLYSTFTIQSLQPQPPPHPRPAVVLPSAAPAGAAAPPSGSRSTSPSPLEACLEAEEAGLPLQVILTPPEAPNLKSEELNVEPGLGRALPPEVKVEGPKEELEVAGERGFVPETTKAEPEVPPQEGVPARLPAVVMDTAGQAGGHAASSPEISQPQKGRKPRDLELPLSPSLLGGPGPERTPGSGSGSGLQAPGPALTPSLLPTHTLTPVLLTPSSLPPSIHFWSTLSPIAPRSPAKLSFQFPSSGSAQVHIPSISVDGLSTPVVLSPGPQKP
Put shortly:
as §1

The next test addresses T3, GABPA (Homo sapiens, UniProt Q06546 1-454).
T3 sequence: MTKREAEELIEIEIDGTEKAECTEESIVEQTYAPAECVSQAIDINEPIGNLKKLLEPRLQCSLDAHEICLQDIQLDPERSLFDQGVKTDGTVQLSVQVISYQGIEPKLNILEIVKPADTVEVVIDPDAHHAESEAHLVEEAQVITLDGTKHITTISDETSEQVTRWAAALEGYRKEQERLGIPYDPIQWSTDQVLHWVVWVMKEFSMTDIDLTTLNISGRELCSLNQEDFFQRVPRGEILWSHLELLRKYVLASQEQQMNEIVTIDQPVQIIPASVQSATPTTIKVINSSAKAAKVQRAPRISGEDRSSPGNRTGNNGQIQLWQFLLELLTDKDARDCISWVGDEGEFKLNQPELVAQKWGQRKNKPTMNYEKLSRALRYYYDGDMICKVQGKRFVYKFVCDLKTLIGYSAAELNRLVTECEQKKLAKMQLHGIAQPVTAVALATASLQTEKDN
Put shortly:
as §1

The target of the next test is T4, ERG (Homo sapiens, UniProt P11308 1-479).
T4 sequence: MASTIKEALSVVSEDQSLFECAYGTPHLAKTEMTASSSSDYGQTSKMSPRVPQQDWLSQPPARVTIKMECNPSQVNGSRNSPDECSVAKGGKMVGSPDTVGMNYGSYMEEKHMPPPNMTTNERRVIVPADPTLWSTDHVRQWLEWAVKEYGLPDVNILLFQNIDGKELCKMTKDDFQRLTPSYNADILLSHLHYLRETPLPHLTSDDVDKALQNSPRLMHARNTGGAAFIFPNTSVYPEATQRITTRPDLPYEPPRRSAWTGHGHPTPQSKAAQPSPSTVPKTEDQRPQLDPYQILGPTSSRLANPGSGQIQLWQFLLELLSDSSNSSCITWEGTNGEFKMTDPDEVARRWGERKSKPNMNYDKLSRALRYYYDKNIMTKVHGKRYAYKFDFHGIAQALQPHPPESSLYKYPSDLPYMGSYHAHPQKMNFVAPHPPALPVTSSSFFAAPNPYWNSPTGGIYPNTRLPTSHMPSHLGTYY
Put shortly: as §1

In the next test the target is ELF1 (Homo sapiens, UniProt P32519 1-619). Put shortly: as §1
In a further test the target is T5, EHF (Homo sapiens, UniProt Q9NZC4 1-300).
T5 sequence: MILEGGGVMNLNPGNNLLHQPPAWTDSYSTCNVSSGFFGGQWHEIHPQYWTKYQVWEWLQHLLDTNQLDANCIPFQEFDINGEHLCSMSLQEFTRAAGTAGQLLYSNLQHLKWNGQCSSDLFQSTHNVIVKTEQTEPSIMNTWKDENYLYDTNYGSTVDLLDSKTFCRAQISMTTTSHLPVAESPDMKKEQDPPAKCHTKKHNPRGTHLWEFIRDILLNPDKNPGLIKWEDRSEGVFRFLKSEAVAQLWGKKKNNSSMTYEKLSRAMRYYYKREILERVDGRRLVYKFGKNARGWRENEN
Put shortly: as §1

A further test addresses SPI1 (Homo sapiens, UniProt P17947 1-270). Put shortly:
as §1

In a further test the target is SPIB (Homo sapiens, UniProt Q01892 1-262). Put shortly: as §1
Another test addresses T6, ELK3 (Homo sapiens, UniProt P41970 1-407).
T6 sequence: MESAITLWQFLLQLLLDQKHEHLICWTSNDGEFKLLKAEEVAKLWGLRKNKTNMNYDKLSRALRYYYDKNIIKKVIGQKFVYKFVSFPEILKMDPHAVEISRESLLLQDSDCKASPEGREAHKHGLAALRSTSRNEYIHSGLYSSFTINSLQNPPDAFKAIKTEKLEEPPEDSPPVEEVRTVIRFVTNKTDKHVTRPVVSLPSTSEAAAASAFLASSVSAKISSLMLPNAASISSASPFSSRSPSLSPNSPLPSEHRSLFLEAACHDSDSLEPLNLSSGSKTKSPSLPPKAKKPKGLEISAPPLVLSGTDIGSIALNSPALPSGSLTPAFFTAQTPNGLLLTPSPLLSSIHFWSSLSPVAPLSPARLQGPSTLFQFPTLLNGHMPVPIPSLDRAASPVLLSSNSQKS
Put shortly: as §1

The next test has as its target T7, FEV (Homo sapiens, UniProt Q99581 1-238).
T7 sequence: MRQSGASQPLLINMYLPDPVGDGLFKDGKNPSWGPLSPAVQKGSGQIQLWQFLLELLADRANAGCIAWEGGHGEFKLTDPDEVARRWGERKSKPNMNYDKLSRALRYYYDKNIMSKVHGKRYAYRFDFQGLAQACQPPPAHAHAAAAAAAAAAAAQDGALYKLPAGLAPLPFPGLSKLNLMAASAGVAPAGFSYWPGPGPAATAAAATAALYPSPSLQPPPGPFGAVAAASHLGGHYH
Put shortly: as §1

Another test deals with ETV5 (Homo sapiens, UniProt P41161 1-510). Put shortly:
as §1

In another test the target is T8, SPIC (Homo sapiens, UniProt Q8N5J4 1-248).
T8 sequence: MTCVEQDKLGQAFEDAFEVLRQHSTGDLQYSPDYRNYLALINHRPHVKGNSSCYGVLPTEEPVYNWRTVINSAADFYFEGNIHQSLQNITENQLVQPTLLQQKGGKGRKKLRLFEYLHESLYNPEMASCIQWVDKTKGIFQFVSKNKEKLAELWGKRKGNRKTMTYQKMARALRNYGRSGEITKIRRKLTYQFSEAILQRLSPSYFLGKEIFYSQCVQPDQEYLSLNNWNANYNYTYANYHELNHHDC
Put shortly:
as §1

A further test addresses ELF4 (Homo sapiens, UniProt Q99607 1-663). Put shortly: as §1
The target of a further test is T9, ELK4 (Homo sapiens, UniProt P28324-2 1-405).
T9 sequence: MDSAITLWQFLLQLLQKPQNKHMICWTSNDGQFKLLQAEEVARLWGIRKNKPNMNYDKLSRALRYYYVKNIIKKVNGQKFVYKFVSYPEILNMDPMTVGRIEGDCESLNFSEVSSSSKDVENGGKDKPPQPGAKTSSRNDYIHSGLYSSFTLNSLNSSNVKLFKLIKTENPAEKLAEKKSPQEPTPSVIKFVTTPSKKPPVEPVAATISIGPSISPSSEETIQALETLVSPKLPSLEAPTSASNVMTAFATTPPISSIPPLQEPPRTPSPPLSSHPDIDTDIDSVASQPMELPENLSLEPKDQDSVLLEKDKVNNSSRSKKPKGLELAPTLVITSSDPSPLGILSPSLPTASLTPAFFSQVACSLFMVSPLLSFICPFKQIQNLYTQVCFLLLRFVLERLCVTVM
Put shortly:
as §1

Another test concerns the target T10, ETV2 (Homo sapiens, UniProt O00321 1-342).
T10 sequence: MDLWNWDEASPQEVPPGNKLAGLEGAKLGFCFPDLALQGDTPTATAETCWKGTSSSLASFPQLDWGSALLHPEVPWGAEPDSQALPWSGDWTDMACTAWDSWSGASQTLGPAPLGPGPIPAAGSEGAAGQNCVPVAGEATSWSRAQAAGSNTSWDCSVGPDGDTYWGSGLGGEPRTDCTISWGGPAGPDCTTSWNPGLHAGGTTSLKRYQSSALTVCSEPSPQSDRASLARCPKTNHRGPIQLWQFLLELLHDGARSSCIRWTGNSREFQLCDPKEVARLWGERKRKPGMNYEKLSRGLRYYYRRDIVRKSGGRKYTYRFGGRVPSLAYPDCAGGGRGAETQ
Put shortly:
as §1

For another test, the target named is ETV1 (Homo sapiens, UniProt P50549 1-477). Put shortly:
as §1

The target of another test is T11, ELF3 (Homo sapiens, UniProt P78545 1-371).
T11 sequence: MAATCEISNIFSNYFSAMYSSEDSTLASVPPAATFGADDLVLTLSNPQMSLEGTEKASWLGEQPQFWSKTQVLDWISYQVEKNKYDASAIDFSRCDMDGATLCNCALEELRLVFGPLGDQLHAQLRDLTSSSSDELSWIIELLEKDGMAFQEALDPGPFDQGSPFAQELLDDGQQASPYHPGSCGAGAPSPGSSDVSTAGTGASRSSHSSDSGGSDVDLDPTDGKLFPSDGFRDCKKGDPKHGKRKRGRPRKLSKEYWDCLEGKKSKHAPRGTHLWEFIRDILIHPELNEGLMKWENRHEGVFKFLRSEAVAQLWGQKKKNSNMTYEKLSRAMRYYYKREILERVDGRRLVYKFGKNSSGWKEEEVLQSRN
Put shortly: as §1

A further test has as its target CRX (Homo sapiens, UniProt O43186 1-299). Put shortly: as §1

Sequence of ETV5 (P41161 whole entry): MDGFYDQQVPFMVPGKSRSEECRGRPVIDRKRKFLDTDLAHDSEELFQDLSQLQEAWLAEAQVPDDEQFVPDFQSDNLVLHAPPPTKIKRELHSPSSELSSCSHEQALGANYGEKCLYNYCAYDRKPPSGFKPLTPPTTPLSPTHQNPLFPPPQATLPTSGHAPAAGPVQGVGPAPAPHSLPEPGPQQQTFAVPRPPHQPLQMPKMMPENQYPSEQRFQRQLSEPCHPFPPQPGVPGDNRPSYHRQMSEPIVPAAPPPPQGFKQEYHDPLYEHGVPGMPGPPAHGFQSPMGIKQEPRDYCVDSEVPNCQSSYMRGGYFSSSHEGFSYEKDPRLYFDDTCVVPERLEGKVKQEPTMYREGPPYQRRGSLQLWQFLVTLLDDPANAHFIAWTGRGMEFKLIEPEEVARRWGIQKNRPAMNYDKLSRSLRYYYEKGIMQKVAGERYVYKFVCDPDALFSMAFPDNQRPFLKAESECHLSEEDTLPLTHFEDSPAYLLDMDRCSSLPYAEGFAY
Sequence of SPIB (Q01892 whole entry): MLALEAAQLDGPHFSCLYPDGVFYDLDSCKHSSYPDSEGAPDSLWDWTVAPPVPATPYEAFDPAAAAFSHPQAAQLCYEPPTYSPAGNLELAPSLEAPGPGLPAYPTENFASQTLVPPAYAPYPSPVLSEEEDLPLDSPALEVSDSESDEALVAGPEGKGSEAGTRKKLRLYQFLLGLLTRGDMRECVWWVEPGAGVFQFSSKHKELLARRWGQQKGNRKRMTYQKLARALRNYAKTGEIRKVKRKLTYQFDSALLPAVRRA
Sequence of ELF4 (Q99607 whole entry): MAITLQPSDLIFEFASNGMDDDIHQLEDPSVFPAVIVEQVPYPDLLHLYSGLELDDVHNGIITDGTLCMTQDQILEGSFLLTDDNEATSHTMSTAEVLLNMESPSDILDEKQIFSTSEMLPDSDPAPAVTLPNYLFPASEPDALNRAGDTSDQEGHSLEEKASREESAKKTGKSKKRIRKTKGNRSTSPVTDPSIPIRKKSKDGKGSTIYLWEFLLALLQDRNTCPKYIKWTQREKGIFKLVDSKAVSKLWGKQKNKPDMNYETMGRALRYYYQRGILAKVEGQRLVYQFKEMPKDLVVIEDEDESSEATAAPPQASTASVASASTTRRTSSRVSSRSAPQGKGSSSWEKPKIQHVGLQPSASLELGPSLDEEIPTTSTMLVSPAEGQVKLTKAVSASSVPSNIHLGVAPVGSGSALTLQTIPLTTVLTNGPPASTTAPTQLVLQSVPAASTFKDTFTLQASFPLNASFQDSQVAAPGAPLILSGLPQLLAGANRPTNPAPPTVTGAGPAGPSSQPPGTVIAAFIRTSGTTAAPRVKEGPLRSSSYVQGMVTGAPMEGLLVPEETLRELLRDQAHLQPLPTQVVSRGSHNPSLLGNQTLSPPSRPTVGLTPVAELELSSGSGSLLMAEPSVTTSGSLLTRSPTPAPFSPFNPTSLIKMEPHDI
Sequence of ELF1 (P32519 whole entry): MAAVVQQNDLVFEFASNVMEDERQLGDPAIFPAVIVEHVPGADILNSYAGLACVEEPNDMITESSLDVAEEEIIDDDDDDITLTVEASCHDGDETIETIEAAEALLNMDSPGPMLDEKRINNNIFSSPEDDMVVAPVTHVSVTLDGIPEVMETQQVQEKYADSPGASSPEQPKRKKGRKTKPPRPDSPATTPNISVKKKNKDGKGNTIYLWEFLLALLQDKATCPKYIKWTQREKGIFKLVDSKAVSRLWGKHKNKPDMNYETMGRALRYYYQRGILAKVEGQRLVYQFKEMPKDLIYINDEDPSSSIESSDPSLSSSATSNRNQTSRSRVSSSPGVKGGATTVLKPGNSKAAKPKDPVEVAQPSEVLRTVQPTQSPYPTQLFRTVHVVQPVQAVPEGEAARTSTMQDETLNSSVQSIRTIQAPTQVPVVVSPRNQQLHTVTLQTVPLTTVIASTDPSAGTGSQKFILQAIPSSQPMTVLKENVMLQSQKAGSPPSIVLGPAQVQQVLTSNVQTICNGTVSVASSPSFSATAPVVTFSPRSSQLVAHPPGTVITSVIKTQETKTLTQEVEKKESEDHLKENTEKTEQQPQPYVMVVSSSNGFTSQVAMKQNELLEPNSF
Sequence of ETV1 (P50549 whole entry): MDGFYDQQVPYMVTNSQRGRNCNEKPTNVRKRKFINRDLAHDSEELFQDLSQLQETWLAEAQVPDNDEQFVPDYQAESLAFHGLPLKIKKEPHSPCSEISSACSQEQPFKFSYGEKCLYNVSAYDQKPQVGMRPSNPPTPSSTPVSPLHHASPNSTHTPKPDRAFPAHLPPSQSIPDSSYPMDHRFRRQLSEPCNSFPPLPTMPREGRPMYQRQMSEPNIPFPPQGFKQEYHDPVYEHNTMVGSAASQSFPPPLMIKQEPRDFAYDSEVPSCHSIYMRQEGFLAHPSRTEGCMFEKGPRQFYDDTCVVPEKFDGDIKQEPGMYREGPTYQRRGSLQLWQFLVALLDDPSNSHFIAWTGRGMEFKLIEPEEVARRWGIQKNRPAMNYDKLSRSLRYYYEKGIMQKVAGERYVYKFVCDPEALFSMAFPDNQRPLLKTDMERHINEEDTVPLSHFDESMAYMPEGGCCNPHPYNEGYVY
Sequence of CRX (O43186 whole entry): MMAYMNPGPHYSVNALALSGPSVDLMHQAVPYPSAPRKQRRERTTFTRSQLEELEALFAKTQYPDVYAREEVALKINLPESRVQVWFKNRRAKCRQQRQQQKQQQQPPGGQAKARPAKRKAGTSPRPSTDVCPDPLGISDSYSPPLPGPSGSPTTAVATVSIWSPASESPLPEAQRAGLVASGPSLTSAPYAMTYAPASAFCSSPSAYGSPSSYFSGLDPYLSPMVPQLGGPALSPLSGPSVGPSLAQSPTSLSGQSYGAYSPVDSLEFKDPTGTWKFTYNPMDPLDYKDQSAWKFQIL

In the case of GCCCGC, the binding signal was 1.09 fold enrichment (6-mer frequency, TF over GST control) with FLI1; 1.15 fold enrichment (6-mer frequency, TF over GST control) with ELK1; 1.1 fold enrichment (6-mer frequency, TF over GST control) with GABPA; 1.1 fold enrichment (6-mer frequency, TF over GST control) in the test with ERG; 1.07 fold enrichment (6-mer frequency, TF over GST control) with ELF1; 1.09 fold enrichment (6-mer frequency, TF over GST control) with EHF. The binding signal was 1.01 fold enrichment (6-mer frequency, TF over GST control) in the test with SPI1; 1.03 fold enrichment (6-mer frequency, TF over GST control) with SPIB; 1.24 fold enrichment (6-mer frequency, TF over GST control) with ELK3; 1.11 fold enrichment (6-mer frequency, TF over GST control) in the test with FEV; 1.02 fold enrichment (6-mer frequency, TF over GST control) in the test with ETV5; 1.34 fold enrichment (6-mer frequency, TF over GST control) with SPIC. Moreover, the binding signal with ELF4 was 1.19 fold enrichment (6-mer frequency, TF over GST control); in the test with ELK4, 1.15 fold enrichment (6-mer frequency, TF over GST control); with ETV2, 1.16 fold enrichment (6-mer frequency, TF over GST control); with ETV1, 1.06 fold enrichment (6-mer frequency, TF over GST control).
Consider GGGCTA, for which the binding signal with FLI1 was 1.1 fold enrichment (6-mer frequency, TF over GST control); with ELK1 it was 1.05 fold enrichment (6-mer frequency, TF over GST control); in the test with GABPA, 1.08 fold enrichment (6-mer frequency, TF over GST control); in the test with ERG, 1.16 fold enrichment (6-mer frequency, TF over GST control); with ELF1 it was 1.16 fold enrichment (6-mer frequency, TF over GST control); with EHF it was 1.18 fold enrichment (6-mer frequency, TF over GST control). Also, the binding signal with SPIB was 1.15 fold enrichment (6-mer frequency, TF over GST control); in the test with ELK3, 1.06 fold enrichment (6-mer frequency, TF over GST control); with FEV it was 1.04 fold enrichment (6-mer frequency, TF over GST control); in the test with ETV5, 1.06 fold enrichment (6-mer frequency, TF over GST control); with SPIC it was 1.23 fold enrichment (6-mer frequency, TF over GST control); with ELF4, 1.17 fold enrichment (6-mer frequency, TF over GST control). Moreover, the binding signal is 1.29 fold enrichment (6-mer frequency, TF over GST control) with ELK4; 1 fold enrichment (6-mer frequency, TF over GST control) in the test with ELF3; 1.15 fold enrichment (6-mer frequency, TF over GST control) with CRX; 1.11 fold enrichment (6-mer frequency, TF over GST control) in the test with ETV1.
